Data published in PubChem BioAssay (NCATS).
Results filed as inconclusive are left out. Activity calls are given as the source filed them. Unless noted, calls come from the whole dose curve; as a rule, active = well fitted curve in the direction sought with a large enough effect; inconclusive = small, poorly fitted or top-dose-only effect, or another doubt; inactive = no such curve, though single readings can be large; an effect the other way counts as inactive or inconclusive.

Key:
[1] = biological target: ATP-dependent 6-phosphofructokinase (Trypanosoma brucei brucei) (UniProt O15648); assay: qHTS Assay to Find Inhibitors of T. brucei phosphofructokinase: hit validation (AID 492961);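 note: luminescence reports ADP formed as PFK phosphorylates fructose-6-phosphate with ATP; % is set by controls: 0 for no effect and ±100 for the full control effect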; details: T. brucei PFK, ADP-Glo luminescence; series mostly up to 51.4 µM
ATP-dependent 6-phosphofructokinase (Trypanosoma brucei brucei), sequence (O15648 whole entry, looked up): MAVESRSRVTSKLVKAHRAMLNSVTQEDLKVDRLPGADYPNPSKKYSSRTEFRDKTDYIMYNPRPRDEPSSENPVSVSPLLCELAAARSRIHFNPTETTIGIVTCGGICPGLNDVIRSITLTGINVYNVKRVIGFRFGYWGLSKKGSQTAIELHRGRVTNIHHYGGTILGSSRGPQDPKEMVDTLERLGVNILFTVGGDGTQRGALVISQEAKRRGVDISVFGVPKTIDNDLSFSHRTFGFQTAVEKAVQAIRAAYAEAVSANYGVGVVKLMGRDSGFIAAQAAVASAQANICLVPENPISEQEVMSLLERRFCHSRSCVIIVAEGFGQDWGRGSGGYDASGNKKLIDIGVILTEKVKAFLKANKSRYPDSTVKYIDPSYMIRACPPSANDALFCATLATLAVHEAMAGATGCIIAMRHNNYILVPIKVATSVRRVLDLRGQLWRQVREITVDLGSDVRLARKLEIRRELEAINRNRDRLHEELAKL
Method in brief: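 Percent activity derived from corrected luminescence, normalized between 0x and 1x enzyme controls, then fitted to concentration-response curves. Conditions: 1.25 nM PFK, 0.1 mM ATP, 0.5 mM F6P, 45 min RT.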

[2] = biological target: Luciferin 4-monooxygenase (Photinus pyralis) (UniProt P08659); assay: Biochemical firefly luciferase enzyme assay for NPC (AID 624030); note: nearly all actives have a fitted effect of over 70% in size; note: potency is the fitted concentration of half-maximal effect; details: purified P. pyralis luciferase, luminescence, 5 min; series mostly up to 58.6 µM
Luciferin 4-monooxygenase (Photinus pyralis), sequence (P08659 whole entry, looked up): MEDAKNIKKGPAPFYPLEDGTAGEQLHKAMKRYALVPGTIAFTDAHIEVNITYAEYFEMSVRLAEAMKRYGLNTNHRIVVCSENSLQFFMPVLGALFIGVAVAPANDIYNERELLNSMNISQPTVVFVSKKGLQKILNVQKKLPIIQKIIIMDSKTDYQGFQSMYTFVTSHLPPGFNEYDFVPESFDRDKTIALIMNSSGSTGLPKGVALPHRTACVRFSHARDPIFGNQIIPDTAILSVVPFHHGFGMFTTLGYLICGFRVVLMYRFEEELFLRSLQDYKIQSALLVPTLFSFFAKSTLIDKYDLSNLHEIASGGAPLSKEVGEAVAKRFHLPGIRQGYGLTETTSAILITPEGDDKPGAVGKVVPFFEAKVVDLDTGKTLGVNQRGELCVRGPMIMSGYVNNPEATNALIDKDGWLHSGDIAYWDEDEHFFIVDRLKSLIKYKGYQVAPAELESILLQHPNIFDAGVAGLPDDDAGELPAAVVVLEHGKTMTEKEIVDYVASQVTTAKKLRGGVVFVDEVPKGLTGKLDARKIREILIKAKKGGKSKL
Method in brief: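 Counter-screen for direct inhibition of the luciferase enzyme by approved-drug library compounds, run at 10 nM enzyme in 50 mM Tris acetate (final). Luminescence was read within 5 min of enzyme-buffer addition and normalized to PTC124 versus DMSO (0%).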

[3] = S16 Schwann cell PMP22 intronic element beta-lactamase assay (AID 624044; calls by dose curve; note: nearly all actives have a fitted effect of over 15% in size; note: potency is the fitted concentration of half-maximal effect;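 for ratio activity, negative = inhibition: 0% = DMSO and -100% = potassium clavulanate positive control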); details: S16 rat Schwann cells, PMP22 element beta-lactamase FRET, 24 h; ratio activity, negative = inhibition: at 38.3 µM (top of the series)
Method in brief: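 Beta-lactamase reporter under a PMP22 intronic regulatory element in stable S16 rat Schwann cells; 24 h compound exposure. 460 nm blue signal normalized between DMSO (0%) and potassium clavulanate, with 535 nm FRET tracking viability; curves classed by r2 and response.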

[4] = qHTS profiling for inhibitors of Plasmodium falciparum proliferation (AID 504749); note: potency is the fitted concentration of half-maximal effect;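 for activity, negative = inhibition: 0% = DMSO vehicle and full inhibition = artemisinin control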; for all read-outs here: nearly all actives have a fitted effect of over 60% in size; details: P. falciparum in erythrocytes, SYBR Green DNA, 72 h; for activity, negative = inhibition: at 28.7 µM (top of the series)
Method in brief: (§1)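 Quantitative HTS: compounds pinned into medium, infected erythrocytes added (0.3% parasitemia, 2.5% hematocrit), 72 h culture at 37 C under 5% CO2. Saponin/Triton lysis with SYBR Green I, overnight RT, then fluorescence read.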

CP192 = assay: as above; details: P. falciparum in erythrocytes, SYBR Green DNA, 72 h; series mostly up to 28.7 µM
Method in brief: as §1

CP201 = assay: as above; details: P. falciparum in erythrocytes, SYBR Green DNA, 72 h; series mostly up to 28.7 µM
Method in brief: as §1

CP211 = assay: as above; details: P. falciparum in erythrocytes, SYBR Green DNA, 72 h; series mostly up to 28.7 µM
Method in brief: as §1

CP238 = assay: as above; details: P. falciparum in erythrocytes, SYBR Green DNA, 72 h; series mostly up to 28.7 µM
Method in brief: as §1

CP262 = assay: as above; details: P. falciparum in erythrocytes, SYBR Green DNA, 72 h; series mostly up to 28.7 µM
Method in brief: as §1

CP269 = assay: as above; details: P. falciparum in erythrocytes, SYBR Green DNA, 72 h; series mostly up to 28.7 µM
Method in brief: as §1

CP286 = assay: as above; details: P. falciparum in erythrocytes, SYBR Green DNA, 72 h; series mostly up to 28.7 µM
Method in brief: as §1

CP325 = assay: as above; details: P. falciparum in erythrocytes, SYBR Green DNA, 72 h; series mostly up to 28.7 µM
Method in brief: as §1

CP329 = assay: as above; details: P. falciparum in erythrocytes, SYBR Green DNA, 72 h; series mostly up to 28.7 µM
Method in brief: as §1

DFO2036 = assay: as above; details: P. falciparum in erythrocytes, SYBR Green DNA, 72 h; series mostly up to 28.7 µM
Method in brief: as §1

FAB9 = assay: as above; details: P. falciparum in erythrocytes, SYBR Green DNA, 72 h; series mostly up to 28.7 µM
Method in brief: as §1

JCK = assay: as above; details: P. falciparum in erythrocytes, SYBR Green DNA, 72 h; series mostly up to 28.7 µM
Method in brief: as §1

N140 = assay: as above; details: P. falciparum in erythrocytes, SYBR Green DNA, 72 h; series mostly up to 28.7 µM
Method in brief: as §1

CP315 = assay: as above; details: P. falciparum in erythrocytes, SYBR Green DNA, 72 h; series mostly up to 28.7 µM
Method in brief: as §1

Dd2 = assay: as above; details: P. falciparum in erythrocytes, SYBR Green DNA, 72 h; series mostly up to 28.7 µM
Method in brief: as §1

PC49 = assay: as above; details: P. falciparum in erythrocytes, SYBR Green DNA, 72 h; series mostly up to 28.7 µM
Method in brief: as §1

CC1(C)O[C@@H]2C[C@H]3[C@@H]4CCC5=CC(=O)C=C[C@]5(C)[C@H]4C(O)C[C@]3(C)[C@]2(C(=O)CO)O1 (some centres undefined)
inactive: Potency [1] | Potency [2] | Potency [3] | activity, negative = inhibition ([4]; parasite line A) -12.4% | activity, negative = inhibition ([4]; parasite line B) -28% | Potency (CP192) | Potency (CP201) | Potency (CP211) | Potency (CP238) | Potency (CP262) | Potency (CP269) | Potency (CP286) | Potency (CP325) | Potency (CP329) | Potency (DFO2036) | Potency (FAB9) | Potency (JCK)
active: Potency (N140) 11.2 µM

CCC(C)C(N)C(=O)O (centres undefined)
inactive: Potency [1] | Potency [2] | activity, negative = inhibition ([4]; parasite line B) -1.6% | Potency (CP192) | Potency (CP201) | Potency (CP211) | Potency (CP238) | Potency (CP262) | Potency (CP269) | Potency (CP286) | Potency (CP315) | Potency (CP325) | Potency (CP329) | Potency (DFO2036) | Potency (Dd2) | Potency (FAB9) | Potency (JCK) | Potency (N140) | Potency (PC49)

C=C1CC[C@H](O)C/C1=C/C=C1\CCC[C@]2(C)[C@@H]([C@H](C)CCCC(C)(C)O)CC[C@@H]12
active: Potency ([4]; parasite line B) 11.2 µM | Potency (Dd2) 12.6 µM | Potency (N140) 10 µM
inactive: Potency [1] | Potency [2] | Potency (CP192) | Potency (CP201) | Potency (CP211) | Potency (CP262) | Potency (CP269) | Potency (CP315) | Potency (CP325) | Potency (CP329) | Potency (FAB9) | Potency (JCK)

O=C(O)C[CH2][Ge](=[O])[O][Ge](=[O])[CH2]CC(=O)O
inactive: Potency [1] | Potency [2] | Potency [3] | activity, negative = inhibition ([4]; parasite line A) 10.2% | Potency (CP192) | Potency (CP201) | Potency (CP211) | Potency (CP238) | Potency (CP262) | Potency (CP269) | Potency (CP286) | Potency (CP315) | Potency (CP325) | Potency (CP329) | Potency (DFO2036) | Potency (Dd2) | Potency (FAB9) | Potency (JCK) | Potency (N140) | Potency (PC49)

CC1CCC(O)C/C1=C\C=C1/CCCC2(C)C1CCC2C(C)/C=C/C(C)C(C)C (centres undefined)
inactive: Potency [1] | Potency [2] | activity, negative = inhibition ([4]; parasite line A) -1.73% | activity, negative = inhibition ([4]; parasite line B) -28.9% | Potency (CP192) | Potency (CP201) | Potency (CP211) | Potency (CP238) | Potency (CP262) | Potency (CP269) | Potency (CP286) | Potency (CP315) | Potency (CP325) | Potency (CP329) | Potency (DFO2036) | Potency (Dd2) | Potency (FAB9) | Potency (JCK) | Potency (PC49)

CC(C)CCCC(C)C1CC(=O)C2=C3CCC4CC(O)CCC4(C)C3CCC21C (centres undefined)
active: Potency (Dd2) 12.6 µM
inactive: Potency [1] | Potency [2] | Potency [3] | activity, negative = inhibition ([4]; parasite line A) 4.35% | activity, negative = inhibition ([4]; parasite line B) -0.553% | Potency (CP192) | Potency (CP201) | Potency (CP211) | Potency (CP238) | Potency (CP262) | Potency (CP269) | Potency (CP315) | Potency (CP325) | Potency (CP329) | Potency (DFO2036) | Potency (FAB9) | Potency (JCK) | Potency (N140) | Potency (PC49)

CNC1CCc2cc(OC)c(OC)c(OC)c2-c2ccc(OC)c(=O)cc21 (centres undefined)
active: Potency [3] 0.178 µM
inactive: Potency [1] | Potency [2] | activity, negative = inhibition ([4]; parasite line A) -5.32% | activity, negative = inhibition ([4]; parasite line B) 0.292% | Potency (CP192) | Potency (CP201) | Potency (CP211) | Potency (CP238) | Potency (CP262) | Potency (CP269) | Potency (CP286) | Potency (CP315) | Potency (CP325) | Potency (CP329) | Potency (DFO2036) | Potency (FAB9) | Potency (JCK) | Potency (N140) | Potency (PC49)

Cc1cc(O)c2c(c1)OC1(C)CCC3C(C)(C)CCCC34COC2C14 (centres undefined)
inactive: Potency [1] | Potency [2] | Potency [3] | activity, negative = inhibition ([4]; parasite line A) -27.8% | Potency (CP192) | Potency (CP201) | Potency (CP238) | Potency (CP286) | Potency (CP315) | Potency (CP325) | Potency (CP329) | Potency (FAB9)
active: Potency (N140) 12.6 µM

CC1=C(c2ccc(NN=C(C#N)C#N)cc2)NNC(=O)C1
active: Potency [2] 14.4 µM
inactive: Potency [1] | Potency [3] | activity, negative = inhibition ([4]; parasite line A) -7.66% | activity, negative = inhibition ([4]; parasite line B) 20.7% | Potency (CP192) | Potency (CP201) | Potency (CP211) | Potency (CP238) | Potency (CP262) | Potency (CP269) | Potency (CP286) | Potency (CP315) | Potency (CP325) | Potency (CP329) | Potency (DFO2036) | Potency (Dd2) | Potency (FAB9) | Potency (JCK) | Potency (N140) | Potency (PC49)

CC1OC(OC2C(O)CC(OC3C(O)CC(OC4CCC5(C)C(CCC6C5CCC5(C)C(C7=CC(=O)OC7)CCC65O)C4)OC3C)OC2C)CC(O)C1O (centres undefined)
inactive: Potency [1] | Potency [2] | Potency [3] | activity, negative = inhibition ([4]; parasite line A) 1.31% | activity, negative = inhibition ([4]; parasite line B) 5.82% | Potency (CP192) | Potency (CP201) | Potency (CP211) | Potency (CP238) | Potency (CP262) | Potency (CP269) | Potency (CP286) | Potency (CP315) | Potency (CP325) | Potency (CP329) | Potency (DFO2036) | Potency (FAB9) | Potency (JCK) | Potency (N140) | Potency (PC49)

C/C(=C(/CCOC(=O)C(C)C)SS/C(CCOC(=O)C(C)C)=C(\C)N(C=O)Cc1cnc(C)nc1N)N(C=O)Cc1cnc(C)nc1N
inactive: Potency [1] | Potency [2] | Potency [3] | activity, negative = inhibition ([4]; parasite line B) -17.2% | Potency (CP192) | Potency (CP201) | Potency (CP211) | Potency (CP238) | Potency (CP269) | Potency (CP286) | Potency (CP315) | Potency (CP325) | Potency (Dd2) | Potency (FAB9) | Potency (JCK) | Potency (N140) | Potency (PC49)

CCC1OC(=O)C[C@H](O)C(C)[C@@H](O[C@@H]2OC(C)C(O)C(N(C)C)C2O)C(CCN2CC(C)CC(C)C2)CC(C)C(=O)/C=C/C(C)=C\[C@@H]1COC1OC(C)C(O)C(OC)C1OC (some centres undefined)
inactive: Potency [1] | Potency [2] | activity, negative = inhibition ([4]; parasite line A) -29.2% | Potency (FAB9)
active: Potency (CP286) 5.62 µM | Potency (Dd2) 3.98 µM | Potency (N140) 10 µM
